Data as given in PubChem BioAssay (NCI).
About 79,000 compounds went through this panel and 15% of them were active in at least one assay; those are over-represented in the sample as a whole. Calls of active or inactive are those of the source. Rule as the data show it: active = growth inhibition above about 70%; inactive = the rest.

Tests used:
[1] = NCI Yeast Anticancer Drug Screen. Data for the rad50 strain (AID 155);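 also: 0% = growth of vehicle-only cultures of the same strain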; details: S. cerevisiae rad50 strain growth inhibition, hits give high values
Method in brief: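 Compounds were tested on a yeast strain with an engineered DNA damage repair alteration; the reported value is growth inhibition normalised to vehicle treatment.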

[2] = NCI Yeast Anticancer Drug Screen. Data for the mec2-1 strain (AID 157); details: S. cerevisiae mec2-1 strain, hits give high values
Method in brief: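 Each compound was tested on mec2-1 yeast, a strain altered in DNA damage repair or cell cycle control. Growth inhibition is reported relative to vehicle.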

[3] = NCI Yeast Anticancer Drug Screen. Data for the sgs1 mgt1 strain (AID 161);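 also: 0% = growth of cultures given vehicle only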; details: S. cerevisiae sgs1 mgt1 strain, hits give high values
Method in brief: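 Inhibition of yeast growth, normalised to vehicle-treated controls, is reported for a strain bearing genetic alterations in DNA damage repair.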

[4] = NCI Yeast Anticancer Drug Screen. Data for the cln2 rad14 strain (AID 165);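 also: 0% = growth equal to vehicle treated cultures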; details: S. cerevisiae cln2 rad14 strain, hits give high values
Method in brief: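 Test compounds were added to cln2 rad14 yeast cultures; inhibition of growth was then determined by comparison with vehicle treatment.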

[5] = NCI Yeast Anticancer Drug Screen. Data for the bub3 strain (AID 167); details: S. cerevisiae bub3 mutant strain, hits give high values
Method in brief: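 Growth of a checkpoint-deficient yeast mutant is measured after compound exposure. Values represent inhibition relative to vehicle.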

[6] = NCI Yeast Anticancer Drug Screen. Data for the mlh1 rad18 strain (AID 175); details: S. cerevisiae mlh1 rad18 strain growth inhibition, hits give high values
Method in brief: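 Inhibition values reflect reduced growth of mutant yeast versus vehicle-treated controls following compound exposure; the mutations affect DNA damage repair.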

[7] = at 5.0 µM (retest, dose inferred, filed as 0.5)
[8] = at 50.0 µM (retest, dose inferred, filed as 5.0)

Measured: growth inhibition

C/C(=N\NC(=S)N1CCC1)c1ccccn1
active: [1]; [7] 91% | [1]; [8] 96% | [2]; [7] 88% | [2]; [8] 98% | [3]; [7] 92% | [3]; [8] 99% | [3]; at 50.0 µM 87.8% | [4]; [7] 93% | [4]; [8] 96% | [4]; at 50.0 µM 87% | [5]; [7] 94% | [5]; [8] 98% | [5]; at 50.0 µM 87.5% | [6]; [7] 93% | [6]; [8] 96%

CCCCNC(=O)C(C)O (stereo not given)
inactive: [1]; [7] 5% | [1]; [8] 23% | [2]; [7] 0% | [2]; [8] 3% | [3]; [7] 0% | [3]; [8] 4% | [4]; [7] 5% | [4]; [8] 0% | [5]; [7] 1% | [5]; [8] -2% | [6]; [7] 3% | [6]; [8] 8%

CCC[CH2][Sn]([CH2]CCC)([CH2]CCC)[O]C(=O)C(OC(C)=O)c1ccccc1 (stereo not given)
active: [1]; [7] 99% | [1]; [8] 99% | [1]; at 50.0 µM 91.5% | [2]; [7] 99% | [2]; [8] 99% | [2]; at 50.0 µM 92.2% | [5]; [7] 99% | [5]; [8] 99% | [5]; at 50.0 µM 90.2% | [6]; [7] 100% | [6]; [8] 100% | [6]; at 50.0 µM 91%

Clc1ccc(-n2ncc3c(Cl)nc(Cl)nc32)cc1
active: [1]; [7] 98% | [1]; [8] 99% | [2]; [7] 99% | [2]; [8] 99% | [3]; [7] 100% | [3]; [8] 99% | [4]; [7] 97% | [4]; [8] 98% | [5]; [7] 99% | [5]; [8] 99% | [6]; [7] 99% | [6]; [8] 99%

CC1=CC[C@@H]2[C@@H](CC[C@@]2(C)O)C(C)(C)[C@H]1CC[C@@H]1[C@@]2(C)CCC(=O)C(C)(C)O[C@@H]2CC[C@]1(C)O
inactive: [1]; [7] 20% | [1]; [8] 57% | [3]; [7] -1% | [4]; [7] 16% | [4]; at 50.0 µM 55.2% | [5]; [7] 10% | [5]; at 50.0 µM 62.1% | [6]; [7] 25% | [6]; [8] 62% | [6]; at 50.0 µM 22.9%
active: [1]; at 50.0 µM 74.8% | [3]; [8] 78% | [3]; at 50.0 µM 72.2% | [4]; [8] 70% | [5]; [8] 73%

OCCNC(c1ccc(Cl)cc1)C(O)c1ccc(Cl)cc1 (stereo not given)
active: [3]; [8] 77%
inactive: [1]; [7] 5% | [1]; [8] 62% | [2]; [7] -3% | [2]; [8] 13% | [3]; [7] 0% | [4]; [7] 11% | [4]; [8] 8% | [5]; [7] 6% | [5]; [8] 55% | [6]; [7] -4% | [6]; [8] 59%

Cc1cc(C(=O)c2ccccc2Cl)ccc1O
inactive: [1]; [7] 10% | [2]; [7] -5% | [3]; [7] 3% | [4]; [7] -2% | [5]; [7] -3% | [6]; [7] 10%
active: [1]; [8] 98% | [2]; [8] 99% | [3]; [8] 98% | [4]; [8] 98% | [5]; [8] 99% | [6]; [8] 98%

COc1ccc(/C(C#N)=C/c2cccc(N)c2)cc1
inactive: [1]; [7] 6% | [1]; [8] 16% | [2]; [7] 3% | [2]; [8] 10% | [3]; [7] 1% | [3]; [8] 27% | [4]; [7] 2% | [4]; [8] 2% | [5]; [7] 13% | [5]; [8] 42% | [6]; [7] -30% | [6]; [8] 12%

CSS(C)(=O)=O
inactive: [1]; [7] 59% | [2]; [7] 6% | [3]; [7] 10% | [4]; [7] -4% | [5]; [7] -1% | [6]; [7] 3%
active: [1]; [8] 98% | [2]; [8] 99% | [3]; [8] 99% | [4]; [8] 98% | [5]; [8] 99% | [6]; [8] 95%

NCCN1C(=O)CNC1=S
inactive: [1]; [7] -23% | [1]; [8] 30% | [2]; [7] -1% | [2]; [8] -4% | [3]; [7] 3% | [3]; [8] 3% | [4]; [7] 0% | [4]; [8] -3% | [5]; [7] -1% | [5]; [8] -5% | [6]; [7] 10% | [6]; [8] 17%

CSC(SC)=C(C#N)C(=O)Nc1cccc(Cl)c1
inactive: [2]; [7] 62% | [3]; [7] 65% | [4]; [7] 39% | [5]; [7] 65% | [6]; [7] 56%
active: [1]; [7] 78% | [1]; [8] 97% | [2]; [8] 99% | [3]; [8] 99% | [4]; [8] 98% | [5]; [8] 99% | [6]; [8] 97%

CCCC(=O)c1ccc([N+](=O)[O-])o1
inactive: [1]; [7] 13% | [2]; [7] 7% | [3]; [7] 15% | [4]; [7] 4% | [5]; [7] 16% | [6]; [7] 1%
active: [1]; [8] 98% | [2]; [8] 99% | [3]; [8] 99% | [4]; [8] 98% | [5]; [8] 100% | [6]; [8] 98%
